Experimental findings from ChEMBL document CHEMBL3988442, “University of Dundee, Small-Polar-MMV Screening Library” (2021) are described below.

The test has as its target Shiga toxin 2 (Escherichia coli O157:H7) (UniProt P09385+P09386). Nature of the test: E. coli 0.157:H7 Shiga Toxin SOP - stx2 screening assay. Further details: scale not given: direction of the effect not stated beside the values. The settings on record: 30 µM. The class given is functional.
As for `Cc1csc(C2CCCCN2C(=O)CN(C)C2CC2)n1` (stereo not given), the Percent Effect was -4.47%.

With `CCCn1ccc(C(=O)N2CCOC(c3nc(-c4cccs4)no3)C2)n1` (stereo not given), the Percent Effect was -0.831%.

Take `O=C(CCc1cscn1)N1CCCC(c2ccn[nH]2)C1` (stereo not given): the Percent Effect was determined as 5.88%.

`CC(C(=O)N1CCCN(c2ncccc2C#N)CC1)n1ccnc1` (stereo not given): the Percent Effect was found to be 24%.

Turning to `CNC(=O)CCNC(=O)c1cccc(Cn2nc(C)cc2C)c1`, the Percent Effect is -15.4%.

Consider `Cc1c(F)cccc1CN1CCn2nc(CNC(=O)N(C)C)cc2C1`, for which the Percent Effect is -49.9%.

In the case of `CC(=O)N(Cc1ncc(C)o1)C1CCN(CCNC2CCCCC2)C1` (stereo not given), the Percent Effect was -30.8%.

Turning to `CNC(=O)Nc1cc(-c2ccccc2C)nn1CCO`, the Percent Effect is -22%.

For `COc1nn(C)c2c1CCCN(C(=O)c1ccccc1)C2`, the Percent Effect was -9.13%.

Regarding `Cc1cccnc1NC(=O)CSc1ccc2c(c1)OCCO2`, the Percent Effect was -4.11%.

As for `COc1ccccc1OCc1cc(C(=O)N2CCN[C@H](C)C2)n[nH]1`, the Percent Effect is -31.9%.

In the case of `O=C(NCCNc1ncccn1)Nc1cc(C(F)(F)F)c[nH]c1=O`, the Percent Effect amounted to 3.13%.

For the molecule `Fc1ccc(CN2CCO[C@H]3[C@H](OCCN4CCCC4)CC[C@@H]32)cc1`, the Percent Effect is -20.2%.

As to `CC1CN(C(=O)CN(Cc2ccco2)C2CC2)CCO1` (stereo not given), the Percent Effect came out at 18.9%.

In the case of `CC(=O)Nc1nc(C2CCN(C(=O)c3cccnc3)CC2)cs1`, the Percent Effect is -3.89%.

For the molecule `O=C(CSC1CCc2ccccc2NC1=O)NCCO` (stereo not given), the Percent Effect was -11.3%.

As to `Cc1ccc(NC2CCN(C(=O)c3cccc(F)c3F)CC2)nn1`, the Percent Effect is -17%.

In the case of `Cn1cc(C(=O)NCc2cn3c(n2)CN(Cc2ccccn2)CC3)cn1`, the Percent Effect is -42%.

In the case of `c1coc(CN2Cc3nccn3CC(Cn3cncn3)C2)c1` (stereo not given), the Percent Effect is -9.64%.

In the case of `CN(C)C(=O)Cc1ccc(NC(=O)NC2CCCCC2)cc1`, the Percent Effect came to 1.55%.

Take `CCNC(=O)[C@@H]1C[C@@H](NC(=O)Cc2ccccn2)CN1CCCSC`: the Percent Effect was -40.5%.

In the case of `CN(Cc1nnc2n1CCC2)C(=O)Cc1ccc2c(c1)OCCO2`, the Percent Effect is 18.1%.

Take `COc1ccccc1[C@@H]1CN(Cc2cc(C(C)(C)C)[nH]n2)C[C@H]1C(=O)O`: the Percent Effect was -6.54%.

As for `COC(=O)C(C)(C)NC(=O)C1CC(=O)N(C2CCCC2)C1` (stereo not given), the Percent Effect is -3.28%.

`Cc1cnn(CC2CCCN2C(=O)c2cccc(CC#N)c2)c1` (stereo not given): the Percent Effect amounted to 8.24%.

On to `CN(C)CC1CN(Cc2ccc3c(c2)OCO3)Cc2nccn2C1` (stereo not given), for which the Percent Effect turned out to be 4.74%.

In the case of `O=C(NS(=O)(=O)c1ccc2c(c1)OCCO2)c1ccc(Br)cc1F`, the Percent Effect came to 8.44%.

Consider `Cc1nc(C)n(C2CCCN(C(=O)c3csnn3)C2)n1` (stereo not given), for which the Percent Effect turned out to be 18.7%.

As to `Cc1ccc2c(c1)c(CNC(=O)C1CCN(C(C)C)CC1)nn2C`, the Percent Effect was -2.96%.

For the molecule `Cc1nn(C)c2c(NCc3ccccc3F)nc(C3CC3)nc12`, the Percent Effect was -20.5%.

On to `COC(=O)c1ccc(C(=O)NS(=O)(=O)c2cncc(Br)c2)cc1`, for which the Percent Effect came out at 8.86%.

Take `Cc1nn(C)c(N(C)C)c1CNCc1cccc(CN(C)C(C)C)c1`: the Percent Effect amounted to 5.42%.

As for `Cc1ccoc1C(=O)N1C[C@@H]2[C@@H](C1)OCC(=O)N2Cc1cccnc1`, the Percent Effect is -12.8%.

Regarding `CCOC(=O)NC(CNC(=O)c1ncccn1)CC(C)C` (stereo not given), the Percent Effect stood at 4.71%.

Take `Cc1cnc(NC(=O)N2CCCC2)s1`: the Percent Effect came to 1.43%.

Take `COCCNC(=O)C(C)n1cc(Br)cn1` (stereo not given): the Percent Effect is -44.4%.

Consider `CCn1cc(NC(=O)C2CCN(Cc3noc(C(C)C)n3)CC2)cn1`, for which the Percent Effect is -21.2%.

On to `Cc1cc(NC(=O)NCCc2ccsc2)n(C)n1`, for which the Percent Effect is -21.1%.

Take `O=C(c1ccncc1)N1CCCn2c(CN3CCCCC3)nnc2C1`: the Percent Effect was -4.1%.

Consider `Cc1nnc(CN2CCN(CCOc3ccccc3C#N)CC2)n1C`, for which the Percent Effect was found to be 3.89%.
